Structures can show the parent of a compound that is named as a salt.
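Further: viability read by CCK-8 kit in 96-well plates, part of a combination screen pairing lipid-metabolism-targeting compounds with erastin.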

The assay concerns MDA-MB-231. Put plainly: relative cell viability, compound + erastin, vs DMSO (fraction of DMSO control); higher = less growth inhibition. The following applies: 72 h.
For the compound `O=C(NN1CCCCC1)c1nn(-c2ccc(Cl)cc2Cl)c(-c2ccc(C#Cc3ccc(C(F)(F)F)cc3)s2)c1CNS(=O)(=O)N1CCCC1` + CCOc1ccccc1-n1c(C(C)N2CCN(C(=O)COc3ccc(Cl)cc3)CC2)nc2ccccc2c1=O [erastin], the relative cell viability turned out to be 0.395.
Turning to `CCCCCCCCCCCCCCOc1ccc(C(=O)O)o1` + CCOc1ccccc1-n1c(C(C)N2CCN(C(=O)COc3ccc(Cl)cc3)CC2)nc2ccccc2c1=O [erastin], the relative cell viability was 0.696.
`O=C(O)c1cc2c(Cl)c(N3CCN(S(=O)(=O)c4c(Cl)cccc4Cl)CC3)ccc2o1` [Vonafexor] + CCOc1ccccc1-n1c(C(C)N2CCN(C(=O)COc3ccc(Cl)cc3)CC2)nc2ccccc2c1=O [erastin]: the relative cell viability was 0.989.
The value for `O=C(c1ccc(NS(=O)(=O)c2cccc3cccnc23)cc1)N1CCN(CC2CC2)CC1` [Mitapivat] + CCOc1ccccc1-n1c(C(C)N2CCN(C(=O)COc3ccc(Cl)cc3)CC2)nc2ccccc2c1=O [erastin] was 0.638.
In the case of `C=C1C[C@]2(O)O[C@@]3(CC2=C(C)C)[C@@H](C)CC[C@@H]13` [Isocurcumenol] + CCOc1ccccc1-n1c(C(C)N2CCN(C(=O)COc3ccc(Cl)cc3)CC2)nc2ccccc2c1=O [erastin], the relative cell viability amounted to 0.662.
Take `COc1ccc(C(=O)/C=C/c2ccccc2)cc1` [4'-Methoxychalcone] + CCOc1ccccc1-n1c(C(C)N2CCN(C(=O)COc3ccc(Cl)cc3)CC2)nc2ccccc2c1=O [erastin]: the relative cell viability worked out at 0.54.
For the compound `O=C(Oc1ccc([N+](=O)[O-])cc1)N1CCC(C(O)(c2ccc3c(c2)OCO3)c2ccc3c(c2)OCO3)CC1` + CCOc1ccccc1-n1c(C(C)N2CCN(C(=O)COc3ccc(Cl)cc3)CC2)nc2ccccc2c1=O [erastin], the relative cell viability was 0.641.
The figure for `O=P(O)(O)OC(CO)CO` [β-Glycerol phosphate disodium salt pentahydrate] + CCOc1ccccc1-n1c(C(C)N2CCN(C(=O)COc3ccc(Cl)cc3)CC2)nc2ccccc2c1=O [erastin] is 0.527; for `CC[C@H](C)C(=O)O[C@H]1C[C@@H](C)C=C2C=C[C@H](C)[C@H](CC[C@@H]3C[C@@H](O)CC(=O)O3)[C@H]21` [Lovastatin] + CCOc1ccccc1-n1c(C(C)N2CCN(C(=O)COc3ccc(Cl)cc3)CC2)nc2ccccc2c1=O [erastin] it is 0.569.
As for `Nc1cccc(S(=O)(=O)N2CCCN(S(=O)(=O)c3ccc4c(c3)OCCO4)CC2)c1` + CCOc1ccccc1-n1c(C(C)N2CCN(C(=O)COc3ccc(Cl)cc3)CC2)nc2ccccc2c1=O [erastin], the relative cell viability was 0.553.
Regarding `c1cc(-c2cnn3cc(-c4ccc(OCCN5CCCCC5)cc4)cnc23)ccn1` [Dorsomorphin] + CCOc1ccccc1-n1c(C(C)N2CCN(C(=O)COc3ccc(Cl)cc3)CC2)nc2ccccc2c1=O [erastin], the relative cell viability is 0.405.
The value for `COP(=O)(OC)OC(c1ccc(Cl)cc1)P(=O)(OC)OC` (configuration not stated) [Mifobate] + CCOc1ccccc1-n1c(C(C)N2CCN(C(=O)COc3ccc(Cl)cc3)CC2)nc2ccccc2c1=O [erastin] was 1.06.
The value for `O=C(c1ccc(-c2nc3ccc(F)cc3o2)cc1)N1CCN(C(=O)C2(O)CC2)CC1` + CCOc1ccccc1-n1c(C(C)N2CCN(C(=O)COc3ccc(Cl)cc3)CC2)nc2ccccc2c1=O [erastin] was 0.823; that for `N#Cc1ccc(Oc2cccc(NC(=O)Nc3ccc(Cl)c(C(F)(F)F)c3)c2)cc1` + CCOc1ccccc1-n1c(C(C)N2CCN(C(=O)COc3ccc(Cl)cc3)CC2)nc2ccccc2c1=O [erastin] was 0.127.
The figure for `CC(C)=CCC[C@](C)(O[C@@H]1O[C@H](CO)[C@@H](O)[C@H](O)[C@H]1O)[C@H]1CC[C@]2(C)[C@@H]1[C@H](O)C[C@@H]1[C@@]3(C)CC[C@H](O[C@@H]4O[C@H](CO)[C@@H](O)[C@H](O)[C@H]4O[C@@H]4O[C@H](CO)[C@@H](O)[C@H](O)[C@H]4O)C(C)(C)[C@@H]3CC[C@]12C` [Ginsenoside Rd] + CCOc1ccccc1-n1c(C(C)N2CCN(C(=O)COc3ccc(Cl)cc3)CC2)nc2ccccc2c1=O [erastin] is 0.317; for `O=C(Nc1ccncc1)c1cc([N+](=O)[O-])ccc1Cl` + CCOc1ccccc1-n1c(C(C)N2CCN(C(=O)COc3ccc(Cl)cc3)CC2)nc2ccccc2c1=O [erastin] it is 0.726; for `Cc1c(C(=O)NN2CCCCC2)nn(-c2ccc(Cl)cc2Cl)c1-c1ccc(Cl)cc1` [Rimonabant] + CCOc1ccccc1-n1c(C(C)N2CCN(C(=O)COc3ccc(Cl)cc3)CC2)nc2ccccc2c1=O [erastin] it is 0.273.
On to `C[C@]12C=CC(=O)N[C@@H]1CC[C@@H]1[C@@H]2CC[C@]2(C)[C@@H](C(=O)Nc3cc(C(F)(F)F)ccc3C(F)(F)F)CC[C@@H]12` [Dutasteride] + CCOc1ccccc1-n1c(C(C)N2CCN(C(=O)COc3ccc(Cl)cc3)CC2)nc2ccccc2c1=O [erastin], for which the relative cell viability is 0.596.
In the case of `O=c1cc(-c2ccc(O)c(-c3c(O)cc(O)c4c(=O)cc(-c5ccc(O)cc5)oc34)c2)oc2cc(O)cc(O)c12` [Amentoflavone] + CCOc1ccccc1-n1c(C(C)N2CCN(C(=O)COc3ccc(Cl)cc3)CC2)nc2ccccc2c1=O [erastin], the relative cell viability is 0.715.
Regarding `CCC(CC)CC1(C(=O)Nc2ccccc2SC(=O)C(C)C)CCCCC1` [Dalcetrapib] + CCOc1ccccc1-n1c(C(C)N2CCN(C(=O)COc3ccc(Cl)cc3)CC2)nc2ccccc2c1=O [erastin], the relative cell viability is 0.839.
Regarding `COc1cc([C@@H]2Oc3c(O)cc([C@H]4Oc5cc(O)cc(O)c5C(=O)[C@@H]4O)cc3[C@H]2CO)ccc1O` [Silychristin] + CCOc1ccccc1-n1c(C(C)N2CCN(C(=O)COc3ccc(Cl)cc3)CC2)nc2ccccc2c1=O [erastin], the relative cell viability was determined as 0.685.
The value for `Cc1nc2c([nH]1)c(=O)n(C)c(=O)n2Cc1ccco1` [Furafylline] + CCOc1ccccc1-n1c(C(C)N2CCN(C(=O)COc3ccc(Cl)cc3)CC2)nc2ccccc2c1=O [erastin] was 0.767; that for `O=C(O)Cn1nnc(-c2cc(N3CCC(Oc4cc(F)ccc4Br)CC3)no2)n1` + CCOc1ccccc1-n1c(C(C)N2CCN(C(=O)COc3ccc(Cl)cc3)CC2)nc2ccccc2c1=O [erastin] was 0.679.
The figure for `COc1cc(N2CCN(C)CC2)ccc1Nc1ncc2c(n1)N(C1CCC1)C(=O)N(c1c(C)cccc1C)C2` + CCOc1ccccc1-n1c(C(C)N2CCN(C(=O)COc3ccc(Cl)cc3)CC2)nc2ccccc2c1=O [erastin] is 0.586.
The value for `CC(=O)O[C@H](CC=C(C)C)C1=CC(=O)c2c(O)ccc(O)c2C1=O` [Acetyl shikonin] + CCOc1ccccc1-n1c(C(C)N2CCN(C(=O)COc3ccc(Cl)cc3)CC2)nc2ccccc2c1=O [erastin] was 0.877.
Take `O=C(O)c1cccc(N=Nc2c(O)[nH]c3ccc(S(=O)(=O)NCc4ccc(F)cc4)cc23)c1` + CCOc1ccccc1-n1c(C(C)N2CCN(C(=O)COc3ccc(Cl)cc3)CC2)nc2ccccc2c1=O [erastin]: the relative cell viability came to 0.636.
The value for `COc1cc(C(C)=O)ccc1O` [Acetovanillone] + CCOc1ccccc1-n1c(C(C)N2CCN(C(=O)COc3ccc(Cl)cc3)CC2)nc2ccccc2c1=O [erastin] was 0.666.
The value for `CC(=O)Oc1cc(C(F)(F)F)ccc1C(=O)O` [Triflusal] + CCOc1ccccc1-n1c(C(C)N2CCN(C(=O)COc3ccc(Cl)cc3)CC2)nc2ccccc2c1=O [erastin] was 0.648; that for `O=c1oc2ccccc2cc1O` [3-Hydroxycoumarin] + CCOc1ccccc1-n1c(C(C)N2CCN(C(=O)COc3ccc(Cl)cc3)CC2)nc2ccccc2c1=O [erastin] was 0.741.
On to `O=S(=O)(O)c1ccc2cc(N=Nc3cc(S(=O)(=O)O)c4cccnc4c3O)ccc2c1` + CCOc1ccccc1-n1c(C(C)N2CCN(C(=O)COc3ccc(Cl)cc3)CC2)nc2ccccc2c1=O [erastin], for which the relative cell viability was 0.595.
For `CC(C)c1c(C(=O)Nc2ccccc2)c(-c2ccccc2)c(-c2ccc(F)cc2)n1CC[C@@H](O)C[C@@H](O)CC(=O)O` [Atorvastatin Calcium] + CCOc1ccccc1-n1c(C(C)N2CCN(C(=O)COc3ccc(Cl)cc3)CC2)nc2ccccc2c1=O [erastin], the relative cell viability came to 0.337.
As to `CC(c1cc2ccccc2s1)N(O)C(N)=O` (configuration not stated) [Zileuton] + CCOc1ccccc1-n1c(C(C)N2CCN(C(=O)COc3ccc(Cl)cc3)CC2)nc2ccccc2c1=O [erastin], the relative cell viability was determined as 0.595.
The figure for `CCCCCCCCCCCC1=C(O)C(=O)C=C(O)C1=O` [Embelin] + CCOc1ccccc1-n1c(C(C)N2CCN(C(=O)COc3ccc(Cl)cc3)CC2)nc2ccccc2c1=O [erastin] is 0.575; for `CN1CCN(c2ccc(/C=C(\C#N)c3ccccc3Br)cc2)CC1` [DG172 (dihydrochloride)] + CCOc1ccccc1-n1c(C(C)N2CCN(C(=O)COc3ccc(Cl)cc3)CC2)nc2ccccc2c1=O [erastin] it is 0.608.
The value for `Cc1ccc(/C=C2\SC(=S)N(CCCCCC(=O)Nc3ccc(C(=O)O)c(O)c3)C2=O)cc1` + CCOc1ccccc1-n1c(C(C)N2CCN(C(=O)COc3ccc(Cl)cc3)CC2)nc2ccccc2c1=O [erastin] was 0.638.
In the case of `Cc1cc(N2C[C@@H](C)N[C@@H](C)C2)ncc1-c1ccc(-c2nc3c(ccn3C)c(=O)[nH]2)cc1` + CCOc1ccccc1-n1c(C(C)N2CCN(C(=O)COc3ccc(Cl)cc3)CC2)nc2ccccc2c1=O [erastin], the relative cell viability was determined as 0.551.
For the compound `CCNC1(C(N)=O)CCN(c2ncnc3c2nc(-c2ccccc2Cl)n3-c2ccc(Cl)cc2)CC1` [Otenabant] + CCOc1ccccc1-n1c(C(C)N2CCN(C(=O)COc3ccc(Cl)cc3)CC2)nc2ccccc2c1=O [erastin], the relative cell viability was determined as 0.459.
